# In all, about 63,000 compounds went through this assay and about 1,100 (1.7%) were called active. The sample holds actives, similar compounds and a random draw of the others, so the mix is not that of the screen. Cut-off read from the data, not from the text of the source: active = cytotoxicity above about 50%; inactive = the rest. Measured potencies and affinities stand elsewhere.
# Assay: cytotoxicity in HPDE-C7 cells, cell-based, fluorescence, HTS (AID 430);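 note: cells exposed to compound for 48 hours before viability readout; 0% = vehicle and 100% = reference cytotoxic drug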
# Conditions: HPDE-C7 pancreatic duct cells viability, at 10 µM, hits give high values
row,Compound,cytotoxicity
1,O=C(O)c1ccc(COc2ccc(CO)cc2Cl)cc1,-12.9% (inactive)
2,O=C1CC(c2ccco2)CC(O)=C1C=NCCN1CCNCC1 (configuration not stated),-17.7% (inactive)
3,O=c1c2ccccc2c(C=NCCO)c(O)n1-c1ccccc1,1.2% (inactive)
4,COc1ccc(C(=O)c2ccc(OC)c(N)c2)cc1N,78.9% (active)
5,CCOc1ccc2nc(-c3ccccc3)[nH]c2c1,56.7% (active)
6,Cc1ccc(NC(=O)CS(=O)CC(=O)Nc2cccc(C)c2C)cc1F (configuration not stated),-15.9% (inactive)
7,COc1ccc(CCNc2c(C)c(C)nc3ncnn23)cc1,10% (inactive)
8,O=C(CCCSc1nc2ccccc2s1)Nc1nccs1,-2.3% (inactive)
9,CCc1cccc(Nc2cc(C)nc3ncnn23)c1,-0.8% (inactive)
10,CCN(CC)c1ccc(/C=N/n2nnnc2N)c(O)c1,-2.7% (inactive)
11,Cc1ccc2cc(CN(Cc3ccc(F)cc3)Cc3nnnn3C3CCCC3)c(=O)[nH]c2c1,23.4% (inactive)
12,Nc1c(C(=O)NC2CCCC2)c2nc3ccccc3nc2n1/N=C/c1cccnc1,62.6% (active)
13,Cc1ccc2c(c1)CC1(CN2C)C(=O)OC2(CCCCC2)OC1=O,-5.7% (inactive)
14,O=C(Cc1ccc(Cl)cc1)NCCN1CCCC1,1.5% (inactive)
15,c1ccc(Cn2ncc3c(NCc4ccco4)ncnc32)cc1,8.9% (inactive)
16,COc1ccc(NC(C)=O)cc1NC(=O)CSc1nnc(-c2cccnc2)n1C,-13.3% (inactive)
17,O=C(NCCc1ccccc1)C1CCCN(S(=O)(=O)c2cccc3nsnc23)C1 (configuration not stated),-0.3% (inactive)
18,O=C(c1cc2nc(-c3ccco3)cc(C(F)(F)F)n2n1)N1CCN(c2ccccc2)CC1,-3% (inactive)
19,CCOc1ccccc1NC(=O)CN(c1ccc(C)cc1)S(=O)(=O)c1c(C)noc1C,-19.7% (inactive)
20,Cc1cccc(NC(=O)N2CCC(NC(=O)c3ccccc3C)CC2)c1,2.1% (inactive)
21,CCN(c1ccccc1)S(=O)(=O)c1ccc(C(=O)Nc2nnc(COC)o2)cc1,60.9% (active)
22,CCC(=O)Nc1ccc(NC(=O)c2cc3ccccc3o2)cc1,-18.1% (inactive)
23,CCC(c1nnnn1Cc1ccco1)N(Cc1cc2cc(OC)ccc2[nH]c1=O)C1CCCCC1 (configuration not stated),97.7% (active)
24,COc1cc(CC(=O)Oc2ccc3c(c2)OCO3)cc(OC)c1OC,28.4% (inactive)
25,CNC(=O)C1CC(=O)N(Cc2ccc3c(c2)OCO3)C(=Nc2ccc(F)cc2)S1 (configuration not stated),3.4% (inactive)

row,Compound,cytotoxicity
1,O=C1N=c2ccccc2=C1c1sc(=S)n(CC2CCCO2)c1O (configuration not stated),-0.5% (inactive)
2,CC(=O)NC(Cc1c[nH]c2ccccc12)C(=O)N1CCc2ccccc2C1 (configuration not stated),4.8% (inactive)
3,C=CCOc1ccc(/C(O)=C2/C(=O)C(=O)N(CCN3CCOCC3)C2c2ccc(C)cc2)cc1 (configuration not stated),-1.1% (inactive)
4,c1coc(-c2nc(-c3ccco3)c(-c3ccco3)nc2-c2ccco2)c1,-9.1% (inactive)
5,CCOC(=O)N1CCN(c2c(-c3ccc(C(C)C)cc3)c(=O)c2=O)CC1,1.3% (inactive)
6,COc1ccc(C2CC(=O)c3c([nH]c(C(=O)OC(C)C)c3C)C2)cc1OC (configuration not stated),-7.1% (inactive)
7,CN1Cc2c(N3CCOCC3)nc(SCc3ccccc3)c(C#N)c2CC1(C)C,51.3% (active)
8,CCN(CC)CCNC(=O)c1c(C)oc2cc(Br)c(OC)cc12,1.8% (inactive)
9,CCOC(=O)/C=C1\NC(C)(C)Cc2cc(OC)c(O)cc21,1.4% (inactive)
10,O=C(Nc1ccc2c(c1)OCO2)C(c1ccc(Cl)cc1)N1CCC2(CC1)OCCO2 (configuration not stated),4.2% (inactive)
11,O=C(O)CCCNc1cc(N2CCC3(CC2)OCCO3)c2noc3c2c1C(=O)c1ccccc1-3,34.7% (inactive)
12,COc1cc(S(=O)(=O)N(Cc2cccnc2)Cc2ccco2)ccc1-n1cnnn1,-4.3% (inactive)
13,Cc1ccc(S(=O)(=O)Cc2ccc(C(=O)N3CCN(c4cc(C)ccc4C)CC3)o2)cc1,17.5% (inactive)
14,O=C(CNC1CCCCCC1)Nc1ccc(S(=O)(=O)NC2CC2)cc1,-6.7% (inactive)
15,CCN(c1cccc(C(F)(F)F)c1)S(=O)(=O)c1ccc2c(c1)CCN2C(C)=O,59.5% (active)
16,CCOC(=O)N1CCN(C(=O)CSc2nnc(Cc3cccn3C)n2CCc2ccccc2)CC1,-10.2% (inactive)
17,O=C(COc1cccc(-n2cnnn2)c1)N1CCOCC1,18.5% (inactive)
18,O=C(NC1CCCCC1)c1sc(=S)n2c1[nH]c(=O)c1ccccc12,82.6% (active)
19,O=C(Nc1cc(C(=O)N2CCOCC2)cc(C(=O)N2CCOCC2)c1)c1cc(F)c(F)cc1Cl,-14.6% (inactive)
20,Cc1ccc(-n2ncc(C#N)c2/N=C/N(C)C)cc1,8.6% (inactive)
21,CCOC(=O)CC(=O)CSc1[nH]c(=O)cc(C)c1C#N,-1.4% (inactive)
22,O=C(CSCCSCC(=O)c1ccco1)c1ccco1,10.6% (inactive)
23,CCOC(=O)Cc1nnc(NC(=O)Nc2ccccc2)s1,5% (inactive)
24,O=C(O)C1CC=CCC1C(=O)Nc1ccc(S(=O)(=O)N2CCCc3ccccc32)cc1 (configuration not stated),30.6% (inactive)
25,COc1ccc(-c2nnc(NC(=O)c3ccccc3C)o2)cc1,1.9% (inactive)

row,Compound,cytotoxicity
1,COc1cc(S(=O)(=O)N2CCC(N3CCCCC3)CC2)ccc1-n1cnnn1,9.2% (inactive)
2,c1ccc(-c2nc(N3CCN(c4ccccc4)CC3)nc(-n3ccnc3)n2)cc1,43% (inactive)
3,COc1cccc(Cn2c(-c3nonc3N)nc3ccccc32)c1,53.8% (active)
4,CCOC(=O)N1CCN(c2c(N3CCC(N4CCCCC4)CC3)c(=O)c2=O)CC1,10.5% (inactive)
5,CCCCOC(=O)c1[nH]c2c(c1C)C(=O)CC(c1cc(OC)c(OC)c(OC)c1)C2 (configuration not stated),-7.3% (inactive)
6,CCOC(=O)N1CCN(C(=O)C(CC(C)C)NC(=O)C2CCCCC2)CC1 (configuration not stated),-6.8% (inactive)
7,COc1ccccc1N1CCN(C(=O)N2CCOCC2)CC1,-6.9% (inactive)
8,CCOc1ccc(C2N(c3cc(Cl)ccc3OC)C(=O)C3CCCN32)cc1OC (configuration not stated),-15.6% (inactive)
9,O=C(NCc1ccco1)c1cc(-c2ccc(Cl)cc2)on1,5.9% (inactive)
10,CC1=NC(Nc2nc(C)c3ccccc3n2)=NC(C)(C)C1,1.1% (inactive)
11,O=C(CC1COc2ccccc2O1)NC1CCCCC1 (configuration not stated),-3.9% (inactive)
12,Cc1ccccc1CN1C(=O)C2(OCCCO2)c2ccccc21,-4% (inactive)
13,CCCCCn1c(SCCN2CCOCC2)nc2c1c(=O)[nH]c(=O)n2C,5.5% (inactive)
14,COc1ccc(-c2nsc3c(N4CCN(S(=O)(=O)c5ccccc5)CC4)ncnc23)cc1,55.2% (active)
15,N#CC1=C(N)Oc2nc(-c3ccccc3)[nH]c2C1c1cccnc1 (configuration not stated),3.4% (inactive)
16,CCCC(C)NC(=O)c1ccc(F)cc1 (configuration not stated),-1.2% (inactive)
17,O=C(Nc1ccc(O)cc1)c1ccc(C(=O)c2ccccc2)o1,-1.5% (inactive)
18,COc1ccc(Cn2nnnc2CN2CCC(c3nc4ccccc4s3)CC2)cc1,-9.8% (inactive)
19,O=C(c1ccco1)N1CCN(S(=O)(=O)c2cccs2)CC1,-11.8% (inactive)
20,CC(=O)c1cccc(NC(=O)Cc2cccs2)c1,-5.3% (inactive)
21,COc1cccc(-c2nnc3sc(-c4ccco4)nn23)c1,58% (active)
22,CC(NC(=O)CC12CC3CC(CC(C3)C1)C2)C(=O)O (configuration not stated),3% (inactive)
23,CCOC(=O)C1=C(C)OC(N)=C(C#N)C1c1ccc(OC)c(C)c1OC (configuration not stated),-1.3% (inactive)
24,O=S(=O)(c1ccc(Oc2ccc(S(=O)(=O)N3CCOCC3)cc2)cc1)N1CCOCC1,-11.9% (inactive)
25,COc1cc(C2C3=C(Nc4ncnn42)c2ccccc2CC3)cc(OC)c1OC (configuration not stated),73.5% (active)

row,Compound,cytotoxicity
1,COc1ccc(Cc2nc(-c3cccs3)no2)cc1OC,5.9% (inactive)
2,COC(=O)Cc1cc(=O)[nH]c(/N=C(/NC(=O)c2ccccc2)Nc2ccccc2C)n1,2.1% (inactive)
3,Oc1c(-c2cc(-c3ccco3)[nH]n2)ccc2ccccc12,1.8% (inactive)
4,CC(=O)Nc1cc(C(=O)N2CCOCC2)ccc1S(=O)(=O)c1ccc(C)cc1,-15.2% (inactive)
5,O=S1(=O)C=C(Sc2nnc(-c3ccccc3)o2)c2ccccc21,47.8% (inactive)
6,Cc1cc(C(=O)NCC2CCCO2)n(-c2ccccc2)n1 (configuration not stated),0.2% (inactive)
7,CCn1c(SC/C=C/c2ccccc2)nnc1-c1cnccn1,-18.9% (inactive)
8,CCCC(=O)NC(c1ccco1)c1cc(Cl)c2cccnc2c1O (configuration not stated),59.7% (active)
9,O=C(CCS(=O)(=O)c1ccccc1)Nc1nc2c(s1)COc1ccccc1-2,98.3% (active)
10,C#CCSC1=C(C#N)C(c2cccs2)C(C(=O)OCC)=C(C)N1 (configuration not stated),53% (active)
11,CC1CN(c2nc3ccccn3c(=O)c2/C=C(\C#N)S(=O)(=O)c2ccccc2)CC(C)O1 (configuration not stated),-12.3% (inactive)
12,O=C(c1ccco1)N1CCN(C(=O)c2ccccc2OC(=O)C23CC4CC(CC(C4)C2)C3)CC1,-9.7% (inactive)
13,OCc1nn2c(c1Br)NC(c1ccccc1)CC2C(F)(F)F (configuration not stated),-8.4% (inactive)
14,Cc1ccc(SC(C)C(=O)N2CCCC2)cc1 (configuration not stated),5.9% (inactive)
15,COc1ccccc1-c1nnc(Nc2nc3c(OC)cccc3s2)o1,54.9% (active)
16,O=C(Nc1ccc(N2CCN(C(=O)c3ccco3)CC2)c(Cl)c1)c1cccs1,16.9% (inactive)
17,CC(=O)c1sc(NC(=O)c2ccc(Cn3cc(Br)cn3)o2)nc1C,3.3% (inactive)
18,O=C(Cc1cccs1)Nc1ccc(NC(=O)c2ccco2)cc1,-14.5% (inactive)
19,COc1cc(NC(=O)Nc2ccccc2OC)c(OC)cc1NC(=O)CN1CCCCC1,1.9% (inactive)
20,CC(C)C(c1nnnn1Cc1ccc2c(c1)OCO2)N1CCN(c2ccccc2)CC1 (configuration not stated),-9.2% (inactive)
21,CCC(C)n1cnc2c(c1=O)c1nc3ccccc3nc1n2Cc1ccc2c(c1)OCO2 (configuration not stated),26.8% (inactive)
22,CC(C)(C)NS(=O)(=O)c1ccc2nc(NC(=O)Cc3cccs3)sc2c1,68.7% (active)

# Reference: PubChem BioAssay AID430 (Sanford-Burnham Center for Chemical Genomics, 2006)
